MITF primary: human MITF inhibition, primary screen; 0.91% of 650,000 active; AID 1259374; O75030; inhibition, % at 2.6 µM; AlphaScreen MITF homodimerization, bead proximity signal; in the data active = inhibition above about 50%;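 note: 0% = vehicle wells with protein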
GPR151 activ: activators of human GPR151 | Q8TDV0 | activation, % at 11.2 µM | PathHunter beta-arrestin GPR151 cells, luminescence | 1% of 650,000 active | AID 1508602; in the data active = activation above about 4.9%;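 note: 0% = median of compound wells and 100% = cells with positive control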
FBW7 activator: activators of human E3 ligase FBW7 | normalized activity (activation), % at 26.1 µM | 0.13% of 650,000 active | Q969H0 | AlphaScreen FBW7–phospho-cyclin E peptide binding, activator screen; in the data active = normalized activity above about 1.9%;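 note: purified mutant Fbw7 with reduced substrate affinity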
TEAD-YAP block: TEAD-YAP interaction inhibition. HEK-TIYL cells, TEAD-Gal4/YAP UAS-luciferase luminescence. inhibition, % at 9.12 µM. 1.4% of 640,000 active. AID 1259422; in the data active = inhibition above about 32%;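 note: 0% = median of test compound wells and 100% = reference inhibitor wells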
GPR151 confirm: confirmation of human GPR151 activators | 6,700 tested, under 10 active | activation, % at 11.2 µM | shares compounds with GPR151 activ | GPR151 PathHunter beta-arrestin cells, luminescence, 90 min; % of EA-reagent control over plate median;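 active = mean percent activation across replicates above the confirmation screen cutoff of 4.91%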
GPR119 counter: activates human GPR119 in a GPR151 counter-screen. shares compounds with GPR151 activ. GPR119 PathHunter beta-arrestin cells, luminescence, 90 min; 0 = compound-well median, 100 = enzyme-acceptor control. activation, % at 11.2 µM. 0.3% of 6,700 active. AID 1508611;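 active = mean percent activation in the counterscreen above 29.09%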;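 note: counterscreen on off-target GPR119 to flag nonselective hits from the GPR151 activator screen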
Target sequence (Q8TDV5 whole entry, looked up): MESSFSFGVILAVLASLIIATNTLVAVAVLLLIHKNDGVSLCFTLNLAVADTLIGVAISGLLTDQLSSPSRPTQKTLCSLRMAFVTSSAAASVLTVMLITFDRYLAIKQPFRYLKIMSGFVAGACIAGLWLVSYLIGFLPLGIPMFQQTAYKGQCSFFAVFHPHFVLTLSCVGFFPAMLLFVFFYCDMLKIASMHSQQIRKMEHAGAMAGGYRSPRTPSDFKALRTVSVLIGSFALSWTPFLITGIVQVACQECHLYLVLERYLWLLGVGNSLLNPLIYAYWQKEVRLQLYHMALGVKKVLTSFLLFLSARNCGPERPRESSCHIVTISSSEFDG
The depositor's hits bear a star; . = not tested or not shown; ! = a repeat was not active. Shown are actives, neighbours in structure and some others; about 3.5% of the full set was active somewhere.

SMILES	MITF primary	GPR151 activ	FBW7 activator	TEAD-YAP block	GPR151 confirm	GPR119 counter
CC[C@@H](C(=O)C(C)[C@@H](O)[C@H](C)CCc1ccc(C)c(O)c1C(=O)O)C1OC(CC)(C2CC[C@](O)(CC)[C@H](C)O2)C[C@@H]1C (some centres not stated)	6.3	12.7*!	0.6	-11.4	2.7	51.4*
Cc1ccc(Cn2c(SCC(=O)C(C)(C)C)nc3ccsc3c2=O)cc1	7.3	5.0*	0.2	-2.7	0.7	7.9
O=C(NCc1ccccc1)c1ccccc1NS(=O)(=O)c1cccc([N+](=O)[O-])c1	1.6	4.9*	0.1	-2.1	1.4	12.9
O=S(=O)(c1ccc(Br)cc1)N1CCc2ccccc2C1	11.0	-0.9	-0.2	8.7	.	.
O=c1c2sc3ccc([N+](=O)[O-])cc3c2[nH]c(=S)n1Cc1ccccn1	6.5	8.8*	0.1	1.7	-0.6	-8.5
Cc1ccc(NC(=O)CN(c2ccc3c(c2)OCO3)S(C)(=O)=O)cc1Cl	9.0	5.1*	0.2	-7.3	0.1	11.3
Nc1nc(SCC(=O)NCc2ccccc2)[nH]c(=O)c1-c1ccccc1	2.5	6.8*	0.0	8.4	0.4	-0.3
O=C1CCCN1CCCNc1nc(-c2csc3ccccc23)nc2c1ncn2Cc1ccc(C(F)(F)F)cc1	-8.6	-0.4	0.0	-7.5	.	.
Cc1nonc1OCCNCCNc1ccccc1[N+](=O)[O-]	1.2	5.6*	0.0	1.4	-0.4	5.3
CC(=O)Nc1ccc(-c2cnc3cccc(-c4ccncc4)c3c2)cc1	13.5	5.0*	-0.5	-13.3	-0.2	-8.7
CC(C)N1CCC(=NNC(=O)c2ccc(C(C)(C)C)cc2)CC1	-6.1	6.7*	0.0	-0.4	2.2	-2.2
COc1ccccc1OCCCN1C(=O)C(=O)c2cc(Br)cc(C)c21	-3.7	14.4*	-0.1	12.6	1.2	15.5
C=CCN1C(=O)/C(=C\c2cc(C)n(-c3ccccc3)c2C)C(C(=O)OC)=C1C	-19.9	0.5	0.1	8.3	.	.
CCOC(=O)CN1C(=O)N[C@@H](c2ccc(Br)cc2)C(C(=O)OC)=C1C	13.2	5.0*	0.6	.	1.2	13.8
COc1ccc(-c2noc(CN3CCN(c4ccc(F)cc4)CC3)n2)c(OC)c1OC	10.7	6.5*	-0.1	-0.1	-0.2	-8.5
COc1ccc(N=C2NC(=O)/C(=C\c3cc(OC)ccc3OC)S2)cc1	-17.4	2.7	-0.1	19.1	.	.
CC1CCCC(NC(=O)C2N(C3CCCCC3)C(=O)C3C(C(=O)Nc4ccc(Cl)cc4)C4C=CC32O4)C1C (configuration not stated)	7.8	-1.9	0.2	0.4	.	.
COc1ccc(-n2c(=O)c3c(n4c(=S)[nH]nc24)-c2ccccc2CC32CCCC2)cc1	8.5	-1.2	-0.2	2.5	.	.
O=C(CSc1ccc2nnc(-c3cccnc3)n2n1)N1CCCCCC1	10.3	-1.2	0.3	2.5	.	.
CCCNC(=O)Cn1cnc2sc(C(=O)Nc3nc4ccc(OC)cc4s3)c(C)c2c1=O	2.5	0.4	0.1	7.2	.	.
COCCNC(=O)/C(C#N)=C/c1cn(CCOc2ccccc2OC)c2ccccc12	5.9	0.0	0.0	11.0	.	.
COc1cccc(Nc2nnc(SCC(=O)NNC(=O)C3CC3)s2)c1	2.6	-0.3	-0.1	2.5	.	.
CN(C)C(C(=O)NC1CCCC1)c1ccc(Cl)cc1 (configuration not stated)	-3.8	6.0*	-0.1	3.5	-1.0	-3.4
Cc1ccc(-c2cc3nccc(C4CCNCC4)n3n2)cc1	-2.1	-0.1	-0.1	4.5	.	.
CCOC(=O)CNS(=O)(=O)Cc1ccccc1	19.9	6.8*	0.6	3.6	0.2	-7.4
SMILES	MITF primary	GPR151 activ	FBW7 activator	TEAD-YAP block	GPR151 confirm	GPR119 counter
Cc1nnc(NC(=O)C(C)N2CCN(C)CC2)s1 (configuration not stated)	-3.2	1.4	0.0	4.3	.	.
N#C/C(=C\c1cc(Cl)ccc1O)c1nc2ccccc2[nH]1	7.5	5.7*	0.1	-22.1	2.0	8.3
C#CCN1CCc2cc(OC)c(OC)cc2C1C (configuration not stated)	-9.6	6.4*	-0.1	-10.4	1.8	4.0
COc1ccc(C2C=C(c3ccc(F)cc3)Nc3ncnn32)cc1OC (configuration not stated)	13.7	-0.3	0.6	11.5	.	.
CC(=O)c1ccc(OCC(O)CN2CCCCC2C)cc1 (configuration not stated)	-22.2	5.2*	0.1	0.0	-0.7	-12.2
Cc1ccccc1NC(=O)CN(c1cc(C(F)(F)F)ccc1Cl)S(=O)(=O)c1ccccc1	12.9	0.3	0.3	16.1	.	.
CCC(C)(C)C1CCC(NC(=O)C(=O)Nc2ccccc2)CC1 (configuration not stated)	7.6	6.3*	0.0	-14.4	0.0	-4.7
Nc1cccc(-c2ncc(C(=O)NCCc3ccc(O)cc3)s2)c1	0.2	5.5*	-0.1	14.0	0.3	-0.8
O=c1c2cnn(-c3ccccc3)c2ncn1C/C=C/c1ccccc1	2.6	8.3*	0.1	1.2	0.4	2.3
CC1=C(C(=O)Nc2ccc(F)cc2)C(c2ccccc2Br)NC(=O)N1 (configuration not stated)	1.3	5.1*	-0.2	0.7	0.4	-3.2
COC(=O)C(NC(=O)c1cccs1)C12CC3CC(CC(C3)C1)C2 (configuration not stated)	2.8	5.1*	0.0	-3.5	-0.1	-7.3
COc1ccc(-n2cc(C(=O)NCCCN(C)Cc3ccccc3)c3ccccc3c2=O)cc1	11.3	-1.5	0.4	-2.5	.	.
N#Cc1nc(-c2ccccc2)oc1NCCCn1ccnc1	-8.2	-0.2	-0.2	-17.4	.	.
CC1CCCN(S(=O)(=O)c2ccc([N+](=O)[O-])cc2)C1 (configuration not stated)	4.0	5.7*	-0.3	-3.9	1.2	1.6
CC[n+]1ccc(/C=C2\C=Cc3ccc(C)cc3N2C)cc1	2.0	0.7	0.0	-0.6	.	.
COc1ccc(Oc2nc(C)cc(C)n2)cc1	3.7	-2.3	0.7	-10.1	.	.
COc1ccc(C2C(C(=O)OCC(C)C)=C(C)NC3=C2C(=O)CC(c2ccc(Cl)cc2)C3)cc1 (configuration not stated)	-12.9	5.5*	0.7	6.5	1.1	3.9
Cc1ccc(C)n1CCN1CCN(S(=O)(=O)c2ccccc2)CC1	-33.5	5.1*	-0.4	5.0	0.1	-3.1
Cc1cnc(Nc2nccc3ccccc23)nc1Nc1ccc(N2CCOCC2)cc1	3.4	6.0*	-0.5	50.0*	0.3	-2.7
Cc1cc2ncn(S(=O)(=O)c3ccc(S(=O)(=O)N4CCCCC4)cc3)c2cc1C	15.6	7.7*	0.8	-6.1	-0.3	-11.4
CCOC(=O)c1c(NC(=S)Nc2ccccc2)sc2c1CCN(C(=O)OCC)C2	-6.1	-1.4	0.0	-4.2	.	.
CCCCN1C(=O)SC(Nc2ccc(F)cc2)C1=O (configuration not stated)	6.3	8.2*	0.1	2.6	-1.7	-6.9
COc1ccc(N2CCN(c3cc(N4CCN(S(C)(=O)=O)CC4)ccc3[N+](=O)[O-])CC2)cc1	4.4	1.2	-0.1	9.0	.	.
CC1=CCC2C(=O)N(c3cccc(OCC(=O)c4ccccc4)c3)C(=O)C2C1 (configuration not stated)	-8.6	-1.7	-0.1	-13.8	.	.
O=C(c1ccco1)N1CCC(c2nc3c(nnn3Cc3ccccc3Cl)c(=O)[nH]2)CC1	5.0	5.7*	0.7	8.5	1.3	13.1
Cc1nc2ccccn2c1C(=O)N/N=C/c1ccc(Cl)cc1Cl	-8.5	-0.2	-0.1	11.3	.	.
CC(=O)N(Cc1ccc(F)cc1)C1=C(Cl)C(=O)c2ccccc2C1=O	9.9	-3.4	-0.1	13.1	.	.
